In the supplement of paper PMC9950053:
Structures can show the parent of a compound that is named as a salt.

Tested on: Danio rerio larvae (5 dpf)
Experiment: excitability (activity period 17 minus period 16, 1-s interval sound) minus DMSO control (percentage points); higher = more acoustic excitability than DMSO larvae
Settings: 10 µM; exposure time: 3 h pre-incubation + 3 h imaging
Protocol: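 Wild-type 5 dpf zebrafish larvae (n=48 per drug, 96-well plates, 28.5 °C) were exposed to Tocris FDA-approved library compounds at 10 µM (0.1% DMSO) for 3 h before and 3 h during imaging. Images were taken every 6 s during visual and acoustic stimuli, and larvae were tracked with Z-LaP Tracker. Each measure is the treated-group mean minus the DMSO control mean (n=844), in percentage points. This mapping covers compounds with 5-character plate codes.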

| Compound | excitability |
| --- | --- |
| CNC(=O)c1cc(Oc2ccc(NC(=O)Nc3ccc(Cl)c(C(F)(F)F)c3)cc2)ccn1 [Sorafenib] | 13.1 |
| N#Cc1ccc2[nH]cc(CCCCN3CCN(c4ccc5oc(C(N)=O)cc5c4)CC3)c2c1 [Vilazodone hydrochloride] | 17 |
| CC(C)OC(=O)C(C)(C)Oc1ccc(C(=O)c2ccc(Cl)cc2)cc1 [Fenofibrate] | 4.72 |
| COc1cc2nccc(Oc3ccc(NC(=O)C4(C(=O)Nc5ccc(F)cc5)CC4)cc3)c2cc1OC | 16.9 |
| COc1ccccc1Oc1c(NS(=O)(=O)c2ccc(C(C)(C)C)cc2)nc(-c2ncccn2)nc1OCCO [Bosentan] | -2.37 |
| Clc1ccc2nsnc2c1NC1=NCCN1 [Tizanidine hydrochloride] | 6.39 |
| CCc1nc(N)nc(N)c1-c1ccc(Cl)cc1 [Pyrimethamine] | 6.57 |
| CN(C)C(=N)NC(=N)N [Metformin hydrochloride] | 6.55 |
| CN(C)CCc1c[nH]c2ccc(C[C@H]3COC(=O)N3)cc12 [Zolmitriptan] | 4.24 |
| CC(C)COCC(CN(Cc1ccccc1)c1ccccc1)N1CCCC1 (configuration not stated) [Bepridil hydrochloride] | 14.7 |
| CCCC1O[C@@H]2C[C@H]3[C@@H]4CCC5=CC(=O)C=C[C@]5(C)[C@H]4[C@@H](O)C[C@]3(C)[C@]2(C(=O)CO)O1 (some centres not stated) [Budesonide] | 1.14 |
| O=C1CCc2ccc(OCCCCN3CCN(c4cccc(Cl)c4Cl)CC3)cc2N1 [Aripiprazole] | 16.5 |
| COc1cc([C@@H]2c3cc4c(cc3[C@@H](O[C@@H]3O[C@@H]5CO[C@@H](C)O[C@H]5[C@H](O)[C@H]3O)[C@H]3COC(=O)[C@H]23)OCO4)cc(OC)c1O [Etoposide] | 9.95 |
| CC(C)(C(=O)O)c1ccc(C(O)CCCN2CCC(C(O)(c3ccccc3)c3ccccc3)CC2)cc1 (configuration not stated) [Fexofenadine hydrochloride] | -5.03 |
| O=c1n(CCCN2CCN(c3cccc(Cl)c3)CC2)nc2ccccn12 [Trazodone hydrochloride] | 20.3 |
| CC[C@H]1OC(=O)[C@H](C)[C@@H](O[C@H]2C[C@@](C)(OC)[C@@H](O)[C@H](C)O2)[C@H](C)[C@@H](O[C@@H]2O[C@H](C)C[C@H](N(C)C)[C@H]2O)[C@](C)(O)C[C@@H](C)CN(C)[C@H](C)[C@@H](O)[C@]1(C)O [Azithromycin] | 15.8 |
| O=C(O)C[C@H](O)C[C@H](O)/C=C/c1c(C2CC2)nc2ccccc2c1-c1ccc(F)cc1 [Pitavastatin calcium] | -1.16 |
| COCCc1ccc(OCC(O)CNC(C)C)cc1 (configuration not stated) [Metoprolol tartrate] | -6.24 |
| COc1ccccc1OCC(O)CN1CCN(CC(=O)Nc2c(C)cccc2C)CC1 (configuration not stated) [Ranolazine dihydrochloride] | 4.28 |

| Compound | excitability |
| --- | --- |
| CCCc1nn(C)c2c(=O)[nH]c(-c3cc(S(=O)(=O)N4CCN(C)CC4)ccc3OCC)nc12 [Sildenafil citrate] | 4.28 |
| COc1cc(N)c(Cl)cc1C(=O)NC1CCN(CCCOc2ccc(F)cc2)CC1OC (configuration not stated) [Cisapride] | 18.5 |
| CNCc1ccc(-c2[nH]c3cc(F)cc4c3c2CCNC4=O)cc1 [Rucaparib camsylate] | 13.1 |
| CNS(=O)(=O)Cc1ccc2[nH]cc(CCN(C)C)c2c1 [Sumatriptan succinate] | -4.97 |
| C#CCN[C@@H]1CCc2ccccc21 [Rasagiline mesylate] | -0.121 |
| CN[C@H]1CC[C@@H](c2ccc(Cl)c(Cl)c2)c2ccccc21 [Sertraline hydrochloride] | 10.4 |
| CC(=O)Nc1ccc(O)cc1 [Acetaminophen] | -1.73 |
| NS(=O)(=O)c1cc2c(cc1Cl)NC(C1CC3C=CC1C3)NS2(=O)=O (configuration not stated) [Cyclothiazide] | 0.365 |
| C[C@H]1O[C@H](O[C@H]2[C@H](O)[C@@H](O)[C@@H](O[C@H]3[C@H](O)[C@@H](O)C(O)O[C@@H]3CO)O[C@@H]2CO)[C@H](O)[C@@H](O)[C@@H]1N[C@H]1C=C(CO)[C@@H](O)[C@H](O)[C@H]1O (some centres not stated) [Acarbose] | -4.36 |
| C[C@@H]1C[C@H]2[C@@H]3CCC4=CC(=O)C=C[C@]4(C)[C@@]3(F)[C@@H](O)C[C@]2(C)[C@@]1(O)C(=O)CO [Dexamethasone] | -4.14 |
| N#C[C@@H]1C[C@@H]2C[C@@H]2N1C(=O)[C@@H](N)C12CC3CC(CC(O)(C3)C1)C2 [Saxagliptin hydrochloride] | 2.14 |
| OCCN1C[C@H](O)[C@@H](O)[C@H](O)[C@H]1CO [Miglitol] | 4.04 |
| NC(=O)OCC(COC(N)=O)c1ccccc1 [Felbamate] | -3.94 |
| CCCCCCCN(CC)CCCC(O)c1ccc(NS(C)(=O)=O)cc1 (configuration not stated) [Ibutilide hemifumarate] | 13.3 |
| OCc1cc(C(O)CNCCCCCCOCCCCc2ccccc2)ccc1O (configuration not stated) [Salmeterol xinafoate] | 13.1 |
| Cc1cc2c(s1)Nc1ccccc1N=C2N1CCN(C)CC1 [Olanzapine] | 2.72 |
| OC(c1cc(C(F)(F)F)nc2c(C(F)(F)F)cccc12)C1CCCCN1 (configuration not stated) [Mefloquine hydrochloride] | 13.3 |
| CC(=O)Oc1cc2c(s1)CCN(C(C(=O)C1CC1)c1ccccc1F)C2 (configuration not stated) [Prasugrel] | 5.89 |
